{"source": "PubChem BioAssay (NCI)", "key": {"[1]": {"assay": "NCI Yeast Anticancer Drug Screen. Data for the wt1 strain (AID 149);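 further: 0% = growth of vehicle-treated wt1 cultures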", "settings": "S. cerevisiae wt1 strain (SPY 50644) growth inhibition, hits give high values", "in_short": "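wt1 yeast, compound-treated; % growth inhibition vs vehicle control.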"}, "[2]": {"assay": "NCI Yeast Anticancer Drug Screen. Data for the rad50EPP+ strain (AID 151);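 further: 0% = growth of vehicle-treated control cultures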", "settings": "S. cerevisiae rad50 mutant strain, hits give high values", "in_short": "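Compounds were applied to the rad50EPP+ yeast strain, which bears a defined DNA repair alteration, and growth inhibition was determined relative to vehicle-treated cultures.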"}, "[3]": {"assay": "NCI Yeast Anticancer Drug Screen. Data for the mgt1 strain (AID 153)", "settings": "S. cerevisiae mgt1 mutant growth inhibition, hits give high values", "in_short": "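Strain: mgt1 yeast, one of a set carrying defined DNA damage repair or cell cycle control alterations. Compound-treated growth compared with vehicle.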"}, "[4]": {"assay": "NCI Yeast Anticancer Drug Screen. Data for the rad50 strain (AID 155);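 further: 0% = growth of vehicle-only cultures of the same strain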", "settings": "S. cerevisiae rad50 strain growth inhibition, hits give high values", "in_short": "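Genetically altered yeast (DNA repair pathway); compound treatment; growth inhibition vs vehicle ctrl.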"}, "[5]": {"assay": "NCI Yeast Anticancer Drug Screen. Data for the mec2-1 strain (AID 157)", "settings": "S. cerevisiae mec2-1 strain, hits give high values", "in_short": "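Strain: mec2-1 (DNA repair/cell cycle alteration). Compound exposure, then growth measured; inhibition expressed relative to vehicle.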"}, "[6]": {"assay": "NCI Yeast Anticancer Drug Screen. Data for the rad14 strain (AID 159);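 further: 0% = growth of vehicle-treated control cultures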", "settings": "S. cerevisiae rad14 strain growth inhibition, hits give high values", "in_short": "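Test compounds were applied to a repair-deficient yeast strain. Its growth was then compared with that of cultures given vehicle alone, and inhibition was expressed relative to those controls.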"}, "[7]": {"assay": "NCI Yeast Anticancer Drug Screen. Data for the sgs1 mgt1 strain (AID 161);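 further: 0% = growth of cultures given vehicle only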", "settings": "S. cerevisiae sgs1 mgt1 strain, hits give high values", "in_short": "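Mutant yeast exposed to compound; growth scored against vehicle-only wells.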"}, "[8]": {"assay": "NCI Yeast Anticancer Drug Screen. Data for the CLN2oe strain (AID 163);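 further: 0% = growth of vehicle-only control cultures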", "settings": "S. cerevisiae CLN2oe strain, hits give high values", "in_short": "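Growth of a genetically modified yeast strain is measured after compound exposure and compared with cultures given vehicle alone.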"}, "[9]": {"assay": "NCI Yeast Anticancer Drug Screen. Data for the bub3 strain (AID 167)", "settings": "S. cerevisiae bub3 mutant strain, hits give high values", "in_short": "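Yeast carrying a defined mutation is treated with each compound, and growth is compared with that of vehicle-exposed cells to give inhibition.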"}, "[10]": {"assay": "NCI Yeast Anticancer Drug Screen. Data for the wt2 strain (AID 169);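 further: 0% = growth of vehicle-treated yeast cultures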", "settings": "S. cerevisiae wt2 strain growth inhibition, hits give high values", "in_short": "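This strain belongs to a panel of yeast strains with defined genetic alterations in DNA damage repair or cell cycle control. Compounds are applied, and growth inhibition is measured against vehicle-treated cultures.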"}, "[11]": {"assay": "NCI Yeast Anticancer Drug Screen. Data for the mlh1 strain (AID 171);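 further: 0% = growth of vehicle-treated control cultures of the same strain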", "settings": "S. cerevisiae mlh1 strain growth inhibition, hits give high values", "in_short": "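Growth of the mutant yeast strain after compound exposure, expressed as inhibition relative to vehicle-only controls.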"}, "[12]": {"assay": "NCI Yeast Anticancer Drug Screen. Data for the sgs1 strain (AID 173);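 further: 0% = growth of vehicle-only control cultures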", "settings": "S. cerevisiae sgs1 mutant, hits give high values", "in_short": "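Growth of a yeast strain bearing a defined genetic alteration is measured after compound treatment. Inhibition is expressed relative to vehicle-only controls.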"}, "[13]": {"assay": "NCI Yeast Anticancer Drug Screen. Data for the mlh1 rad18 strain (AID 175)", "settings": "S. cerevisiae mlh1 rad18 strain growth inhibition, hits give high values", "in_short": "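Read-out is yeast growth inhibition, calculated against vehicle-only controls. The compound was applied to a strain engineered with DNA damage repair alterations.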"}, "[14]": {"assay": "NCI Yeast Anticancer Drug Screen. Data for the rad18 strain (AID 177)", "settings": "S. cerevisiae rad18 mutant growth inhibition, hits give high values", "in_short": "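Growth of the mutant yeast strain after compound exposure, normalised to vehicle-only cultures.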"}, "[15]": {"settings": "at 5.0 µM (retest, dose inferred, filed as 0.5)"}, "[16]": {"settings": "at 50.0 µM (retest, dose inferred, filed as 5.0)"}}, "note": "This is part of a sample that, as a whole, favours compounds with a hit. Of some 79,000 tested, about 15% had one in any assay. Unmarked numbers belong to inactive results. Calls of active or inactive are those of the source. No stated cut-off is given here; in the data, active means growth inhibition above about 70%; inactive means the rest."}
{"smiles": "CN(C)CCC(=O)c1c[nH]c2ccccc12", "values": [{"measurement": "growth inhibition", "setting": "[1]; at 1.2 µM", "result": -18, "unit": "%"}, {"measurement": "growth inhibition", "setting": "[1]; at 3.7 µM", "result": -7, "unit": "%"}, {"measurement": "growth inhibition", "setting": "[1]; at 11.0 µM", "result": -7, "unit": "%"}, {"measurement": "growth inhibition", "setting": "[1]; at 33.0 µM", "result": -19, "unit": "%"}, {"measurement": "growth inhibition", "setting": "[1]; at 100.0 µM", "result": 18, "unit": "%"}, {"measurement": "growth inhibition", "setting": "[2]; at 1.2 µM", "result": -17, "unit": "%"}, {"measurement": "growth inhibition", "setting": "[2]; at 3.7 µM", "result": 24, "unit": "%"}, {"measurement": "growth inhibition", "setting": "[2]; at 11.0 µM", "result": 16, "unit": "%"}, {"measurement": "growth inhibition", "setting": "[2]; at 33.0 µM", "result": 39, "unit": "%"}, {"measurement": "growth inhibition", "setting": "[2]; at 100.0 µM", "result": 54, "unit": "%"}, {"measurement": "growth inhibition", "setting": "[3]; at 1.2 µM", "result": -38, "unit": "%"}, {"measurement": "growth inhibition", "setting": "[3]; at 3.7 µM", "result": -10, "unit": "%"}, {"measurement": "growth inhibition", "setting": "[3]; at 11.0 µM", "result": -39, "unit": "%"}, {"measurement": "growth inhibition", "setting": "[3]; at 33.0 µM", "result": -16, "unit": "%"}, {"measurement": "growth inhibition", "setting": "[3]; at 100.0 µM", "result": 18, "unit": "%"}, {"measurement": "growth inhibition", "setting": "[4]; at 1.2 µM", "result": -21, "unit": "%"}, {"measurement": "growth inhibition", "setting": "[4]; at 3.7 µM", "result": -17, "unit": "%"}, {"measurement": "growth inhibition", "setting": "[4]; [15]", "result": "82% (active)"}, {"measurement": "growth inhibition", "setting": "[4]; at 11.0 µM", "result": -26, "unit": "%"}, {"measurement": "growth inhibition", "setting": "[4]; at 33.0 µM", "result": 5, "unit": "%"}, {"measurement": "growth inhibition", "setting": "[4]; [16]", "result": "98% (active)"}, {"measurement": "growth inhibition", "setting": "[4]; at 50.0 µM", "result": "73.5% (active)"}, {"measurement": "growth inhibition", "setting": "[4]; at 100.0 µM", "result": 49, "unit": "%"}, {"measurement": "growth inhibition", "setting": "[5]; at 1.2 µM", "result": -41, "unit": "%"}, {"measurement": "growth inhibition", "setting": "[5]; at 3.7 µM", "result": -35, "unit": "%"}, {"measurement": "growth inhibition", "setting": "[5]; [15]", "result": 67, "unit": "%"}, {"measurement": "growth inhibition", "setting": "[5]; at 11.0 µM", "result": -24, "unit": "%"}, {"measurement": "growth inhibition", "setting": "[5]; at 33.0 µM", "result": -8, "unit": "%"}, {"measurement": "growth inhibition", "setting": "[5]; [16]", "result": "98% (active)"}, {"measurement": "growth inhibition", "setting": "[5]; at 50.0 µM", "result": 37.7, "unit": "%"}, {"measurement": "growth inhibition", "setting": "[5]; at 100.0 µM", "result": 64, "unit": "%"}, {"measurement": "growth inhibition", "setting": "[6]; at 1.2 µM", "result": -23, "unit": "%"}, {"measurement": "growth inhibition", "setting": "[6]; at 3.7 µM", "result": -29, "unit": "%"}, {"measurement": "growth inhibition", "setting": "[6]; at 11.0 µM", "result": -9, "unit": "%"}, {"measurement": "growth inhibition", "setting": "[6]; at 33.0 µM", "result": -2, "unit": "%"}, {"measurement": "growth inhibition", "setting": "[6]; at 100.0 µM", "result": 18, "unit": "%"}, {"measurement": "growth inhibition", "setting": "[7]; [15]", "result": 15, "unit": "%"}, {"measurement": "growth inhibition", "setting": "[7]; [16]", "result": 57, "unit": "%"}, {"measurement": "growth inhibition", "setting": "[7]; at 50.0 µM", "result": 63, "unit": "%"}, {"measurement": "growth inhibition", "setting": "[8]; at 1.2 µM", "result": -11, "unit": "%"}, {"measurement": "growth inhibition", "setting": "[8]; at 3.7 µM", "result": -14, "unit": "%"}, {"measurement": "growth inhibition", "setting": "[8]; at 11.0 µM", "result": -14, "unit": "%"}, {"measurement": "growth inhibition", "setting": "[8]; at 33.0 µM", "result": -6, "unit": "%"}, {"measurement": "growth inhibition", "setting": "[8]; at 100.0 µM", "result": 8, "unit": "%"}, {"measurement": "growth inhibition", "setting": "[9]; at 1.2 µM", "result": -23, "unit": "%"}, {"measurement": "growth inhibition", "setting": "[9]; at 3.7 µM", "result": -29, "unit": "%"}, {"measurement": "growth inhibition", "setting": "[9]; [15]", "result": 22, "unit": "%"}, {"measurement": "growth inhibition", "setting": "[9]; at 11.0 µM", "result": -36, "unit": "%"}, {"measurement": "growth inhibition", "setting": "[9]; at 33.0 µM", "result": -35, "unit": "%"}, {"measurement": "growth inhibition", "setting": "[9]; [16]", "result": 51, "unit": "%"}, {"measurement": "growth inhibition", "setting": "[9]; at 50.0 µM", "result": 64.9, "unit": "%"}, {"measurement": "growth inhibition", "setting": "[9]; at 100.0 µM", "result": 37, "unit": "%"}, {"measurement": "growth inhibition", "setting": "[10]; at 1.2 µM", "result": -19, "unit": "%"}, {"measurement": "growth inhibition", "setting": "[10]; at 3.7 µM", "result": -46, "unit": "%"}, {"measurement": "growth inhibition", "setting": "[10]; at 11.0 µM", "result": -19, "unit": "%"}, {"measurement": "growth inhibition", "setting": "[10]; at 33.0 µM", "result": -14, "unit": "%"}, {"measurement": "growth inhibition", "setting": "[10]; at 100.0 µM", "result": 25, "unit": "%"}, {"measurement": "growth inhibition", "setting": "[11]; at 1.2 µM", "result": -61, "unit": "%"}, {"measurement": "growth inhibition", "setting": "[11]; at 3.7 µM", "result": -74, "unit": "%"}, {"measurement": "growth inhibition", "setting": "[11]; at 11.0 µM", "result": -56, "unit": "%"}, {"measurement": "growth inhibition", "setting": "[11]; at 33.0 µM", "result": -20, "unit": "%"}, {"measurement": "growth inhibition", "setting": "[11]; at 100.0 µM", "result": 37, "unit": "%"}, {"measurement": "growth inhibition", "setting": "[12]; at 1.2 µM", "result": -42, "unit": "%"}, {"measurement": "growth inhibition", "setting": "[12]; at 3.7 µM", "result": -33, "unit": "%"}, {"measurement": "growth inhibition", "setting": "[12]; at 11.0 µM", "result": -34, "unit": "%"}, {"measurement": "growth inhibition", "setting": "[12]; at 33.0 µM", "result": 14, "unit": "%"}, {"measurement": "growth inhibition", "setting": "[12]; at 100.0 µM", "result": 54, "unit": "%"}, {"measurement": "growth inhibition", "setting": "[13]; [15]", "result": 47, "unit": "%"}, {"measurement": "growth inhibition", "setting": "[13]; [16]", "result": "97% (active)"}, {"measurement": "growth inhibition", "setting": "[13]; at 50.0 µM", "result": 45.8, "unit": "%"}, {"measurement": "growth inhibition", "setting": "[14]; at 1.2 µM", "result": -55, "unit": "%"}, {"measurement": "growth inhibition", "setting": "[14]; at 3.7 µM", "result": -62, "unit": "%"}, {"measurement": "growth inhibition", "setting": "[14]; at 11.0 µM", "result": -47, "unit": "%"}, {"measurement": "growth inhibition", "setting": "[14]; at 33.0 µM", "result": 8, "unit": "%"}, {"measurement": "growth inhibition", "setting": "[14]; at 100.0 µM", "result": 57, "unit": "%"}]}
